Assay results published in PubChem BioAssay (NCI).
About 79,000 compounds went through this panel and 15% of them were active in at least one assay; those are over-represented in the sample as a whole. Unmarked numbers belong to inactive results. The source made the active and inactive calls. No stated cut-off is given here; in the data, active means growth inhibition above about 70%; inactive means the rest.

Assay: NCI Yeast Anticancer Drug Screen. Data for the mec2-1 strain (AID 157)
Conditions: S. cerevisiae mec2-1 strain, stronger effect = higher value
Experimental: Growth inhibition of yeast strains with defined genetic alterations is measured as a screen for potential anti-cancer activity. Selected strains with alterations in DNA damage repair or cell cycle control were exposed to compounds and growth inhibition was measured relative to vehicle treated controls. The strain used in this assay is mec2-1

[1] = at 5.0 µM (retest, dose inferred, filed as 0.5)
[2] = at 50.0 µM (retest, dose inferred, filed as 5.0)

CN(C)[C@@H]1C(=O)C(C(=O)NCNc2nc3n[nH]nc3c(=O)[nH]2)=C(O)[C@@]2(O)C(=O)C3=C(O)c4c(O)cccc4[C@@](C)(O)[C@H]3C[C@@H]12
growth inhibition [1]: -4% | growth inhibition [2]: 6% | growth inhibition (at 50.0 µM): 11.2%

CC(C)(C)OC(=O)N(CCCCNCc1ccc2ccccc2c1)CCCNCc1ccc2ccccc2c1
growth inhibition [1]: 19% | growth inhibition [2]: 99% (active) | growth inhibition (at 50.0 µM): 92.6% (active)

O=C(CN1CCCCC1)c1ccc(/C=C/c2ccc(Cl)cc2)cc1
growth inhibition [1]: 4% | growth inhibition [2]: 99% (active) | growth inhibition (at 50.0 µM): 98.4% (active)

CCCCC(=S)N1CCN(c2ccccc2)CC1
growth inhibition [1]: 10% | growth inhibition [2]: 12% | growth inhibition (at 50.0 µM): 62.2%

CCCC(C1=C(O)CC(C)CC1=O)C1=C(O)CC(C)CC1=O (configuration not stated)
growth inhibition [1]: -5% | growth inhibition [2]: -4% | growth inhibition (at 50.0 µM): 0.4%

O=C(Nc1cccc(C(F)(F)F)c1)C(Cl)=C(Cl)Cl
growth inhibition [1]: -1% | growth inhibition [2]: 98% (active) | growth inhibition (at 50.0 µM): 98.8% (active)

O=C(O)Cc1cccc2cc3c(ccc4ccccc43)cc12
growth inhibition [1]: 8% | growth inhibition [2]: 32% | growth inhibition (at 50.0 µM): 91% (active)

CCSC(=O)/C=C1\CN(C(=O)OC(C)(C)C)C1C(=O)OC(C)(C)C (configuration not stated)
growth inhibition [1]: -40% | growth inhibition [2]: -9% | growth inhibition (at 50.0 µM): 26.9%

CN(C)c1nc(N(C)C)nc([N+](C)(C)C)n1
growth inhibition [1]: -3% | growth inhibition [2]: 1% | growth inhibition (at 50.0 µM): 98% (active)

N#CC(NNC(=O)c1ccccc1O)c1c(O)ccc2ccccc12 (configuration not stated)
growth inhibition [1]: 22% | growth inhibition [2]: 51% | growth inhibition (at 50.0 µM): 38.9%

Cc1cccc2c1C1c3c(C)cccc3C(O)CC1CC2O (configuration not stated)
growth inhibition [1]: -6% | growth inhibition [2]: -4% | growth inhibition (at 50.0 µM): 23.1%

COc1ccc(-n2c3c(c4c(N)ncnc42)CCCC3)cc1
growth inhibition [1]: -12% | growth inhibition [2]: -3% | growth inhibition (at 50.0 µM): -7.3%

COc1ccc(-c2c(C#N)c(S)n(NS(=O)(=O)c3ccc(C)cc3)c(=O)c2C#N)cc1
growth inhibition [1]: 18% | growth inhibition [2]: 88% (active) | growth inhibition (at 50.0 µM): 69.1%

CCCCC#CCOC(=O)c1cc([N+](=O)[O-])cc([N+](=O)[O-])c1
growth inhibition [1]: 99% (active) | growth inhibition [2]: 100% (active) | growth inhibition (at 50.0 µM): 98.5% (active)
